Laboratory results: PubChem BioAssay (NCATS)
Where “and” joins values, the source holds several entries; their conditions need not be identical. Equal values may be shown once. Records with an inconclusive call do not appear. A call without a number means that no potency is given here. Values without a mark were called inactive. Calls of active or inactive are those of the source. Calls come from the whole dose curve; as a rule, active = well fitted inhibition curve with a large enough effect; inconclusive = small, poorly fitted or top-dose-only effect; inactive = no such curve, though single readings can be large or run the other way.

experiment: Primary qHTS for inhibitors of nuclear receptor binding SET domain protein 2 (NSD2) in an RCH-ACV wild type WT cells (2C) (AID 1645877); settings: RCH-ACV (leukaemia line) NSD2 WT (2C) viability, CellTiter-Glo, 72 h; series mostly up to 44.9 µM; note: nearly all actives have a fitted effect of over 70% in size
Potency is the fitted concentration of half-maximal effect.

Row | Structure (SMILES) | Potency | activity change, negative = cell killing | outcome
1 | C=C1C[C@]23C[C@H]1[C@@H](O)C[C@H]2[C@@]12C=C[C@H](O)[C@@](C)(C(=O)O1)[C@H]2[C@@H]3C(=O)O | inactive | – | –
2 | C=C1C(=O)O[C@H](CCC)[C@H]1C(=O)O | inactive | – | –
3 | C[C@@H]1O[C@@H](O[C@@H]2[C@@H](O)[C@H](O[C@H]3[C@H](O[C@H]4CC[C@@]5(C)C(CC[C@]6(C)C5CC=C5[C@@H]7CC(C)(C)CC[C@]7(C(=O)O[C@@H]7O[C@H](CO)[C@@H](O)[C@H](O)[C@H]7O[C@@H]7O[C@@H](C)[C@H](O[C@@H]8O[C@@H](C)[C@H](O)[C@@H](O)[C@H]8O)[C@@H](O)[C@H]7O)CC[C@]56C)[C@@]4(C)CO)O[C@H](C(=O)O)[C@@H](O)[C@@H]3O)O[C@H](CO)[C@H]2O)[C@H](O)[C@H](O)[C@H]1O (some centres undefined) | – | -3.64% [at 9.23 µM] | –
4 | CC1(C)CC[C@]2(C(=O)O[C@@H]3O[C@H](CO)[C@@H](O)[C@H](O)[C@H]3O)CC[C@]3(C)C(=CCC4[C@@]5(C)C[C@@H](O)[C@H](O)[C@](C)(C=O)C5CC[C@]43C)[C@@H]2[C@@H]1O (some centres undefined) | inactive | – | –
5 | CC1(C)CC[C@]23CO[C@@]4(CCC5[C@@]6(C)CC[C@H](O[C@@H]7OC[C@H](O[C@@H]8O[C@H](CO)[C@@H](O)[C@H](O)[C@H]8O)[C@H](O)[C@H]7O[C@@H]7O[C@H](CO)[C@@H](O[C@@H]8O[C@H](CO)[C@@H](O)[C@H](O)[C@H]8O)[C@H](O)[C@H]7O)[C@@](C)(CO)C6CC[C@@]5(C)[C@]4(C)C[C@H]2OC2OCC(O)C(O)C2O)C3C1 (some centres undefined) | 1090 nM (active) | – | –
6 | CC1=C(C(=O)O[C@@H]2O[C@H](COC3OCC(O)C(O)C3O)[C@@H](O)[C@H](O)[C@H]2O)C(C)(C)CCC1 (some centres undefined) | inactive | – | –
7 | O=C(OC1C=C(CO)C2C(OC3OC(CO)C(O)C(O)C3O)OC=CC12)c1ccc(O)cc1 (centres undefined) | inactive | – | –
8 | O=C(O)c1ccc(OC2OC(CO)C(O)C(O)C2O)cc1 (centres undefined) | inactive | – | –
9 | C/C=C/C=C/C(O)=C1\C(O)=C(C)C(=O)[C@@]2(C)OC(=O)[C@@](C)(NC(=O)/C=C/C(=O)O)[C@@H]12 | inactive | – | –
10 | C=C1OC2CC(C(=O)O)C=CC2NC1=O (centres undefined) | inactive | – | –
11 | CC(=O)O[C@H]1[C@H](O[C@H]2[C@@H]3C=CO[C@@H](O[C@@H]4O[C@H](CO)[C@@H](O)[C@H](O)[C@H]4O)[C@@H]3[C@@]3(CO)O[C@@H]23)O[C@@H](C)[C@H](OC(=O)/C=C/c2ccccc2)[C@H]1OC(=O)/C=C/c1ccccc1 | – | – | inactive [at 9.23 µM]
12 | CC[C@@H](O)C[C@@H]1C(C)=C[C@@H]2CCCC[C@@H]2[C@@]1(C)C(=O)O | inactive | – | –
13 | CC(O)/C=C/C1OC(=O)CC1Nc1ccc(C(=O)O)cc1 (centres undefined) | inactive | – | –
14 | COc1cc(C(=O)NC2CCN(C)CC2)c(F)cc1Nc1ncc2c(n1)N(C1CCCC1)CC(F)(F)C(=O)N2C | 83.3 nM (active) | – | –
15 | CC1(C)CCCC2(C)C1C(O)C=C(CO)C2(O)CO (centres undefined) | inactive | – | –
16 | O=C(OC[C@H]1O[C@H](O[C@]2(CO)O[C@H](CO)[C@@H](O)[C@@H]2O)[C@H](O)[C@@H](O)[C@@H]1O)c1ccccc1 | inactive | – | –
17 | Nc1nccn2c(C3CCC(C(=O)O)CC3)nc(-c3cc4cccc(Cl)c4[nH]3)c12 (centres undefined) | 1.15 µM (active) and 4.17 µM (active) | – | –
18 | Nc1ncnc2c1ncn2CCNCCCCCO | inactive | – | –
19 | CC[C@H](C)[C@H](NC(=O)[C@H]([C@@H](C)CC)N(C)C(C)=O)C(=O)N[C@H](C(=O)N[C@@H](CC(C)C)C(=O)[C@@]1(C)CO1)[C@@H](C)O | 7.3 nM (active) | – | –
20 | COC(=O)[C@@H](O)[C@H]1[C@@]2(C)CC3(O)[C@@H](C(=O)[C@H]2O)[C@]24O[C@]25CC(=O)O[C@@H](c2ccoc2)[C@]5(C)CCC4[C@]13C (some centres undefined) | inactive | – | –

Row | Structure (SMILES) | Potency | activity change, negative = cell killing | outcome
21 | O=C(Cc1ccc(-c2ccccc2)cc1)NC1CCC1 | inactive | – | –
22 | CCOC(=O)C(CCc1ccccc1)NC1CSC(c2cccs2)CN(CC(=O)O)C1=O (centres undefined) | inactive | – | –
23 | CC1C(OC(=O)c2ccccc2)C(O)C2C(C(=O)O)=COC(OC3OC(CO)C(O)C(O)C3O)C12 (centres undefined) | inactive | – | –
24 | C[C@@H]1O[C@@H](O[C@H]2[C@H](O)[C@@H](O)[C@H](OC[C@H]3O[C@@H](OC(=O)[C@]45CCC(C)(C)C[C@H]4C4=CCC6[C@@]7(C)CC[C@H](O[C@@H]8OC[C@H](O)[C@H](O[C@@H]9O[C@H](CO)[C@@H](O)[C@H](O)[C@H]9O)[C@H]8O)[C@@](C)(CO)C7CC[C@@]6(C)[C@]4(C)CC5)[C@H](O)[C@@H](O)[C@@H]3O)O[C@@H]2CO)[C@H](O)[C@H](O)[C@H]1O (some centres undefined) | – | – | inactive [at 9.23 µM]
25 | CC1=CC(=O)CC(C)(CO)C1(O)/C=C/C(C)O[C@@H]1O[C@H](CO)[C@@H](O)[C@H](O)[C@H]1O (some centres undefined) | inactive | – | –
26 | O=C(c1cc2c(cc1F)OC(c1ccc(F)cc1)(c1ccc(Cl)cc1Cl)O2)N1CCOCC1 (centres undefined) | 20500 nM (active) | – | –
27 | CC/C=C\[C@H](O)[C@H](O)C1=C(C)C(=O)[C@]2(O1)C(=O)N[C@@](OC)(C(=O)c1ccccc1)[C@@H]2O | inactive | – | –
28 | NCc1c[nH]c(=S)n1[C@@H]1CCc2c(F)cc(F)cc2C1 | inactive | – | –
29 | CC1CCC2(OC1)OC1CC3C4CCC5C[C@@H](O[C@@H]6O[C@H](CO[C@@H]7OC[C@@H](O)[C@H](O)[C@H]7O)[C@H](O)[C@H](O)[C@H]6O)CC[C@]5(C)C4CC[C@]3(C)C1C2C (some centres undefined) | inactive | – | –
30 | COc1ccc(/C=C/C(=O)O[C@H]2[C@H](O[C@H]3[C@@H]4C=CO[C@@H](O[C@@H]5O[C@H](CO)[C@@H](O)[C@H](O)[C@H]5O)[C@@H]4[C@@]4(CO)O[C@@H]34)O[C@@H](C)[C@H](O)[C@H]2OC(C)=O)cc1 | inactive | – | –
31 | Cc1ccccc1CN1C2=NCCN2C(=O)C2=C1CCN(Cc1ccccc1)C2 | inactive | – | –
32 | CCNC(=O)Nc1ncc(-c2cc(-c3c(C)cc(OC)cc3C)nc(-c3cnccn3)n2)s1 | inactive | – | –
33 | CCC(CC)C(=O)Nc1sc2c(c1C#N)CCC(C(C)(C)CC)C2 (centres undefined) | inactive | – | –
34 | COC(=O)CC(O)CC(O)/C=C/c1c(C)ccc2c1C(O)CC(C)C2 (centres undefined) | inactive | – | –
35 | C[C@@H]1O[C@@H](O[C@H]2[C@H](O[C@H]3[C@H](O)[C@@H](C(=O)O)O[C@@H](O[C@H]4CC[C@@]5(C)C(CC[C@]6(C)C5CC[C@]57OC[C@@]8(CCC(C)(C)CC85)[C@H](O)C[C@]76C)C4(C)C)[C@@H]3O[C@@H]3O[C@H](CO)[C@@H](O[C@@H]4OC[C@@H](O)[C@H](O)[C@H]4O)[C@H](O)[C@H]3O)O[C@H](CO)[C@H](O)[C@@H]2O)[C@H](O)[C@H](O)[C@H]1O (some centres undefined) | – | -1.94% [at 9.23 µM] | –
36 | CC(C)C(C#N)O[C@@H]1O[C@H](CO[C@@H]2O[C@@H](C)[C@H](O)[C@@H](O)[C@H]2O)[C@@H](O)[C@H](O)[C@H]1O (some centres undefined) | inactive | – | –
37 | CO[C@H]1O[C@@H]2O[C@]3(C)CC[C@H]4[C@H](C)CC[C@@H]([C@H]1C)[C@@]24OO3 | 7280 nM (active) | – | –
38 | CCNC(=O)Nc1ccc(-c2nc3c(c(N4CCOC[C@@H]4C)n2)CCN(c2ncccn2)C3)cc1 | 103 nM (active) | – | –
39 | CC1(C)CC(=O)C2=C(C1)NC(=S)NC2c1cccc(O)c1 (centres undefined) | 817 nM (active) | – | –
